Several values for one entry are separate records, joined by “and”; a condition that tells them apart may be missing. Equal values may be shown once. Activity calls are given as the source filed them. The call rests on the fitted dose curve; in most records, active means well fitted inhibition curve with a large enough effect; inconclusive means small, poorly fitted or top-dose-only effect; inactive means flat fitted curve, though single readings scatter.
Assay: Quantitative high throughput screen for delayed death inhibitors of the malarial parasite plastid, 48 hour incubation.
Conditions: P. falciparum in erythrocytes, luciferase growth
Text: NIH Molecular Libraries Probe Production Network [MLPCN] NIH Chemical Genomics Center [NCGC] MLPCN Grant: R21 NS059500 Assay Provider: David Fidock and Eric Ekland, Columbia University The goal of this screen is to discover new antimalarial compounds that act by inhibiting the development of the apicoplast in the malarial parasite Plasmodium falciparum. The biochemical processes that make this organelle essential for erythrocytic stage parasites are not well understood. However, antibiotics, such as azithromycin and tetracycline, which target the apicoplast translational machinery, have a potent antimalarial effect. […] We have developed a cell-based assay that measures parasite growth based on the expression of an integrated copy of a firefly luciferase reporter. To detect small molecules that cause this 'delayed death' phenotype, erythrocytes infected with the luciferase-expressing parasites were incubated with compounds for either one or two generations, corresponding to 48 and 96 hours, respectively. Compounds that inhibit parasite growth in the second generation, but not the first, should be enriched in antimalarials that target the apicoplast. Growth inhibition is detected by a decrease in luciferase activity
Four microliters of culture medium (RPMI 1640 with 0.5% w/v Albumax (GIBCO), 24 mM sodium bicarbonate and 10 ug/mL gentamycin) were dispensed by a Multi-drop Combi into white solid 1536-well plates (Grenier) and 23 nL compound was added by a pin tool. Four microliters of infected erythrocytes (2% hematocrit, 0.1% parasitemia final concentration) in culture medium were dispensed and the plates incubated for 48 hours at 37 C in 5% CO2. Two microliters of luciferase detection reagent was added and luminescence was detected by a ViewLux (PerkinElmer) reader

Compound	Potency
C[C@@H]1CCCCO[C@H](CN(C)C(=O)Nc2ccc(F)cc2)[C@H](C)CN([C@@H](C)CO)C(=O)c2cc(NS(=O)(=O)c3ccccc3)ccc2O1	356 nM (active)
C[C@@H]1CN([C@@H](C)CO)C(=O)c2cc(NC(=O)Nc3ccccc3)ccc2O[C@@H](C)C/C=C/CO[C@H]1CN(C)S(=O)(=O)c1ccc(F)cc1	142 nM (active)
C[C@@H]1CN([C@@H](C)COC(=O)c2ccccc2)C(=O)c2cc(NC(=O)Nc3ccccc3)ccc2O[C@@H](C)CCCCO[C@H]1CN(C)S(=O)(=O)c1ccc(F)cc1	63.4 nM (active)
C=CCOC(=O)N(C)C[C@H]1OCCCC[C@H](C)Oc2ccc(NC(=O)Nc3ccccc3)cc2C(=O)N([C@@H](C)CO[Si](C)(C)C(C)(C)C)C[C@H]1C	283 nM (active)
CC(C)N1C[C@@H](C)[C@H](CN(C)S(=O)(=O)c2ccc(F)cc2)OCCCC[C@H](C)Oc2ccc(NC(=O)Nc3ccccc3)cc2C1=O	17.9 nM (active)
C[C@@H]1CN([C@@H](C)CO)C(=O)c2cc(NC(=O)Nc3ccccc3)ccc2O[C@@H](C)CCCCO[C@H]1CN(C)C(=O)OC(C)(C)C	565 nM (active)
Cc1noc(C)c1NC(=O)Nc1ccc2c(c1)C(=O)N(C(C)C)C[C@@H](C)[C@H](CN(C)S(=O)(=O)c1ccc(F)cc1)OCCCC[C@H](C)O2	63.4 nM (active) and 1.59 µM (active)
COCOC[C@H](C)N1C[C@@H](C)[C@H](CN(C)S(=O)(=O)c2ccc(F)cc2)OCCCC[C@H](C)Oc2ccc(NC(=O)Nc3ccccc3)cc2C1=O	10 nM (active)
COCCOCOC[C@H](C)N1C[C@@H](C)[C@H](CN(C)S(=O)(=O)c2ccc(F)cc2)OCCCC[C@H](C)Oc2ccc(NC(=O)Nc3ccccc3)cc2C1=O	11.3 nM (active)
Cc1noc(C)c1NC(=O)Nc1ccc2c(c1)C(=O)N([C@@H](C)CO)C[C@@H](C)[C@H](CN(C)S(=O)(=O)c1ccc(F)cc1)OCCCC[C@H](C)O2	126 nM (active)
COc1ccc(COCCN2C[C@@H](C)[C@H](CN(C)S(=O)(=O)c3ccc(F)cc3)OCCCC[C@H](C)Oc3ccc(NC(=O)Nc4ccccc4)cc3C2=O)cc1	100 nM (active)
C=CCOC(=O)N(C)C[C@@H]1OCCCC[C@H](C)Oc2ccc(NC(=O)Nc3ccccc3)cc2C(=O)N([C@H](C)COC(=O)c2ccccc2)C[C@H]1C	504 nM (active)
C[C@@H]1CN(CCO)C(=O)c2cc(NC(=O)Nc3ccccc3)ccc2O[C@@H](C)CCCCO[C@H]1CN(C)S(=O)(=O)c1ccc(F)cc1	179 nM (active)
C[C@@H]1CN([C@@H](C)CO)C(=O)c2cc(N)ccc2O[C@@H](C)CCCCO[C@H]1CN(C)S(=O)(=O)c1ccc(F)cc1	159 nM (active)
C[C@@H]1CCCCO[C@@H](CN(C)Cc2ccc(F)cc2)[C@H](C)CN([C@@H](C)CO)C(=O)c2cc(NC(=O)Nc3ccccc3)ccc2O1	4000 nM (active)
C[C@@H]1CN([C@@H](C)COC(=O)C(C)(C)C)C(=O)c2cc(NC(=O)Nc3ccccc3)ccc2O[C@@H](C)CCCCO[C@H]1CN(C)S(=O)(=O)c1ccc(F)cc1	11.3 nM (active)
C[C@@H]1CN([C@@H](C)COC(=O)c2ccccc2)C(=O)c2cc(NC(=O)Nc3ccccc3)ccc2O[C@@H](C)CCCCO[C@H]1CN(C)C(=O)OC(C)(C)C	400 nM (active)

Compound	Potency
C[C@@H]1CN([C@@H](C)CN=[N+]=[N-])C(=O)c2cc(NC(=O)Nc3ccccc3)ccc2O[C@@H](C)CCCCO[C@H]1CN(C)S(=O)(=O)c1ccc(F)cc1	3.6 nM (active)
C[C@@H]1CN([C@@H](C)CO)C(=O)c2cc(NC(=O)Nc3ccccc3)ccc2O[C@@H](C)CCCCO[C@H]1CN(C)S(=O)(=O)c1cccnc1	2830 nM (active)
C[C@@H]1CN([C@@H](C)CO)C(=O)c2cc(NC(=O)Nc3ccccc3)ccc2O[C@@H](C)CCCCO[C@H]1CN(C)S(=O)(=O)c1cccc(F)c1	10 nM (active)
C[C@@H]1CN(C)C(=O)c2cc(NC(=O)Nc3ccccc3)ccc2O[C@@H](C)CCCCO[C@@H]1CN(C)S(=O)(=O)c1ccc(F)cc1	1260 nM (active)
C[C@@H]1CN(CCO[Si](C)(C)C(C)(C)C)C(=O)c2cc(NC(=O)Nc3ccccc3)ccc2O[C@@H](C)CCCCO[C@H]1CN(C)S(=O)(=O)c1ccc(F)cc1	56.5 nM (active)
C=CCOC(=O)N(C)C[C@@H]1OCCCC[C@H](C)Oc2ccc(NC(=O)Nc3ccccc3)cc2C(=O)N([C@@H](C)CO)C[C@H]1C	356 nM (active)
C[C@@H]1CN([C@@H](C)CO)C(=O)c2cc(NC(=O)Nc3ccccc3)ccc2O[C@@H](C)CCCCO[C@H]1CN(C)S(=O)(=O)c1ccc(C(F)(F)F)cc1	896 nM (active)
C[C@@H]1CN([C@@H](C)CO)C(=O)c2cc(NC(=O)Nc3ccccc3)ccc2O[C@@H](C)CCCCO[C@H]1CN(C)S(=O)(=O)c1ccccc1F	634 nM (active)
C[C@@H]1CN([C@@H](C)COC(C)(C)C)C(=O)c2cc(NC(=O)Nc3ccccc3)ccc2O[C@@H](C)CCCCO[C@H]1CN(C)S(=O)(=O)c1ccc(F)cc1	1.3 nM (active)
C[C@@H]1CN([C@@H](C)CO[Si](C)(C)C(C)(C)C)C(=O)c2cc(NC(=O)Nc3ccccc3)ccc2O[C@@H](C)CCCCO[C@H]1CN(C)S(=O)(=O)c1ccc(F)cc1	1.1 nM (active)
CC(C)NC(=O)Nc1ccc2c(c1)C(=O)N([C@@H](C)CO)C[C@@H](C)[C@H](CN(C)S(=O)(=O)c1ccc(F)cc1)OCCCC[C@H](C)O2	634 nM (active)
C[C@@H]1CN([C@@H](C)CO)C(=O)c2cc(NC(=O)Nc3ccccc3)ccc2O[C@@H](C)C/C=C\CO[C@H]1CN(C)S(=O)(=O)c1ccc(F)cc1	356 nM (active)
C[C@@H]1CN([C@@H](C)CO)C(=O)c2cc(Nc3nc4ccccc4o3)ccc2O[C@@H](C)CCCCO[C@H]1CN(C)S(=O)(=O)c1ccc(F)cc1	1590 nM (active)
C[C@@H]1CN([C@H](C)CO[Si](C)(C)C(C)(C)C)C(=O)c2cc(NC(=O)Nc3ccccc3)ccc2O[C@@H](C)CCCCO[C@H]1CN(C)S(=O)(=O)c1ccc(F)cc1	225 nM (active)
COc1ccc(COC[C@H](C)N2C[C@@H](C)[C@H](CN(C)Cc3ccc(OC)cc3)OCCCC[C@H](C)Oc3ccc(NC(=O)Nc4ccccc4)cc3C2=O)cc1	565 nM (active)
C[C@@H]1CN([C@@H](C)CO)C(=O)c2cc(NC(=O)Nc3ccccc3)ccc2O[C@@H](C)CCCCO[C@H]1CN(C)Cc1ccc(C(F)(F)F)cc1	1000 nM (active)

From PubChem BioAssay AID504608 (National Center for Advancing Translational Sciences (NCATS), 2011)
